In general, inhibition refers to the relative decrease from the control value, in per cent.

In all, about 360,000 compounds went through this assay and about 4,500 (1.2%) were called active. Cut-off read from the data, not from the text of the source: active = inhibition above about 30%; inactive = the rest. The list comes from a sample in which actives are over-represented; it also holds similar structures and randomly drawn compounds.

The assay is described as follows: inhibition of GDH and TPI enzymes – biochemical, absorbance, full deck, artefact control for M. tuberculosis FBA inhibitor project, primary screen (AID 588335).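 Note: 0% = DMSO wells and 100% = wells lacking the enzyme.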 As to conditions: GDH-TPI coupled enzyme counterscreen, NADH absorbance; at 4.8 µM; active compounds read high. Background: Counterscreens check selectivity or assay interference.
On to `CC(=O)c1ccc(N2CCN(C(=O)C3CCN(S(=O)(=O)c4ccc5c(c4)CC(C)N5C(=O)C4CC4)CC3)CC2)cc1` (stereo not given), for which the inhibition was 23.5% (inactive).
To `Fc1ccccc1/C=N/Nc1cc(N2CCCCC2)ncn1` belongs 18.5% (inactive).
On to `FC(F)(F)c1ccc2c3n(nc2c1)CCN=C3c1ccc(Cl)cc1`, for which the inhibition is 9.17% (inactive).
Consider `OCCNc1nc2ccccc2n1-c1ncnc2sc3c(c12)CCC3`, for which the inhibition was 7.12% (inactive).
On to `COc1cccc(/C=C/c2ccc3ccccc3n2)c1OC(C)=O`, for which the inhibition was 22.8% (inactive).
To `N#CC1=C(N)N(c2ccc(F)cc2)C(=O)C1` belongs 4.15% (inactive).
As for `COc1c(O)cc2oc(-c3ccc(O)c(O)c3)cc(=O)c2c1O`, the inhibition was 22% (inactive).
With `O=C(NCc1ccccc1Cl)C1CCN(c2ncnc3c2nc2n3CCCCC2)CC1`, the inhibition is -11.1% (inactive).
On to `Cc1ccccc1OCCOc1ccc([N+](=O)[O-])cc1/C=N/n1cnnc1`, for which the inhibition is 3.11% (inactive).
In the case of `CCC(C)(C)c1ccc(OCC(=O)N(C)C)c(C(C)(C)CC)c1`, the inhibition is 1.89% (inactive).
Consider `Cc1ccc(C(=O)N/C(=C/c2cccnc2)C(=O)O)cc1`, for which the inhibition was 1.45% (inactive).
Take `COc1ccc(S(=O)(=O)N2CCCCCC2)cc1NC(=O)Cc1ccc(OC)c(OC)c1`: the inhibition was -2.16% (inactive).
Turning to `CC1(C)CC(=O)c2sc(N)nc2C1`, the inhibition was 20.2% (inactive).
Take `O=C(COC(=O)/C=C/c1ccc2c(c1)OCO2)NC1CCS(=O)(=O)C1` (stereo not given): the inhibition was 23.7% (inactive).
Turning to `O=C(CNC(=O)c1ccccc1)NCC(=O)OCc1ccc(Cl)cc1`, the inhibition was 4.85% (inactive).
To `CC(=O)n1cc([C@@H]2C=C(C(=O)N3CCN(Cc4ccc5c(c4)OCO5)CC3)O[C@H](OCc3ccc(CO)cc3)C2)c2ccccc21` belongs -1.76% (inactive); to `CC(C)Cn1cc(-c2cncc3nccn23)cn1`, 4% (inactive).
As for `CC1(C)CC(N2CCN(C(c3ccccc3)c3ccccc3)CC2)=CC(=[N+]2CCCCC2)C1`, the inhibition is 42% (active).
For the molecule `O=C(NNC1=NCCC1)c1cccc(S(=O)(=O)N2CCCCC2)c1`, the inhibition is 5.45% (inactive).
As to `CC1(C)C[C@H]2C3=CCC4[C@@]5(C)CC[C@H](O)[C@](C)(CO)C5CC[C@@]4(C)[C@]3(C)C[C@@H](O)[C@@]2(CO)[C@@H](O)[C@@H]1O` (stereo not given in full), the inhibition is 8.82% (inactive).
`CC(Oc1cc2oc(=O)c3c(c2cc1Cl)CCCC3)C(=O)NCc1ccncc1` (stereo not given): the inhibition was 30.8% (active).
To `CCCCn1c(N)c(N2CCOCC2)c(=O)n(CC(=O)NCCc2ccccc2)c1=O` belongs 8.07% (inactive); to `O=C(COC(=O)c1ccccc1C(=O)c1ccccc1)c1ccco1`, -5.13% (inactive).
In the case of `O=C(CNC(=O)c1ccccc1Br)NNC(=O)c1cccs1`, the inhibition is -3.45% (inactive).
Regarding `O=C(Nc1cc(F)ccc1F)c1ccc2c(=O)n3c(nc2c1)CCC3`, the inhibition was 5.36% (inactive).
In the case of `CCN(CC)CCNc1nc(-c2ccc(OC(F)F)cc2)c(C)s1`, the inhibition was 2.11% (inactive).
As for `CCCn1c(C(=O)c2ccccc2OC)nc2ccccc21`, the inhibition was 8.57% (inactive).
In the case of `CCOC(=O)c1ccccc1NC(=S)N1CCC(C(N)=O)CC1`, the inhibition is -2.65% (inactive).
`CCC(CC)C(=O)Nc1cccc(C(=O)N2CCCC2)c1`: the inhibition is 2.12% (inactive).
For the molecule `CC(=O)c1cnc(-c2ccccc2)s1`, the inhibition is 10.1% (inactive).
Turning to `COC(=O)N/N=C/c1ccc(-c2ccc(Cl)c(Cl)c2)o1`, the inhibition was 31.5% (active).
Consider `Cc1c(Cl)c([N+](=O)[O-])nn1Cc1ccc(C(=O)N/N=C\c2cc(Cl)ccc2O)o1`, for which the inhibition is 4.27% (inactive).
On to `O=C(CN1C(=O)S/C(=C\c2ccccc2Cl)C1=O)NC1C=CS(=O)(=O)C1` (stereo not given), for which the inhibition is 35.4% (active).
For the molecule `COc1ccc(/C=N/Nc2nc3ccccc3o2)cc1OC`, the inhibition is 44.1% (active).
Regarding `CC/C(=N\NC(=O)c1ccccc1O)c1c(O)n(Cc2ccccc2)c(=O)[nH]c1=O`, the inhibition is 57% (active).
With `CCOc1ccc2[nH]c(=O)c(CN(CCCO)C(C)=O)cc2c1` the figure was 10.1% (inactive).
Regarding `COc1ccc(NC(=O)CCCOc2ccc(C(C)=O)cc2)cc1S(=O)(=O)N1CCCCC1`, the inhibition is 7.56% (inactive).
To `CCOc1cc2c(Cl)ncnc2c(OCC)c1OCC` belongs 2.46% (inactive); to `Cc1ccc(Cn2c(NC(=O)c3ccco3)nc3ccccc32)cc1`, 37.1% (active).
For `Cc1ccc(Cc2nnc(SCC(=O)Nc3ccc(C)cc3C)[nH]c2=O)cc1`, the inhibition was 4.83% (inactive).
Turning to `CCOC(=O)c1c(CC(C)C)csc1/N=C/C1=C(O)CCCC1=O`, the inhibition is -3.83% (inactive).
As to `Cc1occc1C(=O)N/N=C/c1ccc(-c2cccc([N+](=O)[O-])c2)o1`, the inhibition is 34% (active).
With `CCC(C)(C)c1ccc(Oc2ccc(NC(=O)COC(=O)C3=COCCO3)cc2)cc1` the figure was -7.05% (inactive); with `CC(C)C(=O)N1CC(=O)Nc2ccc(F)cc2C1c1ccc(F)cc1` (stereo not given), 2.76% (inactive).
Consider `CC(=O)N1C(=O)C2(Nc3ccccc3N2)c2ccccc21`, for which the inhibition was 34.1% (active).
As for `CCc1nc2cccnc2n1-c1ccc(C(=O)O)cc1`, the inhibition was 0.86% (inactive).
`O=C(c1ccco1)N1CCN(Cc2cccc(C(F)(F)F)c2)CC1`: the inhibition was -0.77% (inactive).
`O=C(NC(=S)Nc1ccccc1C(=O)O)c1ccc(-c2ccc(Br)cc2)o1`: the inhibition is 40.9% (active).
Take `COCCCn1c(SCc2cccc(OC)c2)nc2cc(OC)c(OC)cc2c1=N`: the inhibition is -0.63% (inactive).
For the molecule `Cn1c(SCC(=O)Nc2ccc(N3CCOCC3)cc2)nnc1C(F)(F)F`, the inhibition was 2.16% (inactive).
To `CS(=O)(=O)N1CCCC(C(=O)N2CCOCC2)C1` (stereo not given) belongs 5.31% (inactive); to `COc1ccc(NC(=O)C2=CC(c3ccc(OC)c(OC)c3)=NS(=O)(=O)N2C)cc1`, 32.7% (active).
For `NS(=O)(=O)c1ccc(NC(=O)COC(=O)c2cc3ccccc3oc2=O)cc1`, the inhibition is 32.9% (active).
With `[O-][N+]12CCCCC1CCCC2CO` (stereo not given) the figure was -10.3% (inactive).
Turning to `COC(=O)C(C)N=Cc1ccccc1` (stereo not given), the inhibition is -1.89% (inactive).
As to `COc1ccc([C@H]2CC(=O)C=C(c3ccc(C)cc3)C2)cc1`, the inhibition was 13.4% (inactive).
On to `COc1ccc(/C=N/Nc2cc(N3CCOCC3)nc(C)n2)c(OC)c1`, for which the inhibition is 68.5% (active).
With `C=CCN1C(=O)C(Cc2cccc(Cl)c2)S/C1=N/N=C/c1ccco1` (stereo not given) the figure was 17.9% (inactive); with `CC(=O)c1ccc(OCCCC(=O)Nc2ccc(C)c(S(=O)(=O)N3CCOCC3)c2)cc1`, 7.22% (inactive); with `O=C(Nc1ccccc1F)c1cc(S(=O)(=O)N2CCCCC2)cs1`, -3.77% (inactive).
As to `COc1ccc(NC(=O)N(C)C[C@H]2Oc3ncc(C#C[C@@H](C)O)cc3C(=O)N([C@H](C)CO)C[C@H]2C)cc1`, the inhibition is 1.42% (inactive).
To `COc1ccc(-c2noc(C(C)NS(=O)(=O)c3ccc(NC(C)=O)cc3)n2)cc1` (stereo not given) belongs -8.81% (inactive).
To `CCN(CCn1cccn1)Cc1cn[nH]c1-c1ccc(OC)cc1F` belongs 0.63% (inactive); to `O=C(Nc1cccc(F)c1)[C@@H]1CCCN1`, -7.69% (inactive); to `C/C(=N\NC(=O)c1cccc([N+](=O)[O-])c1)c1cccnc1`, 3.57% (inactive).
With `Cc1c(C(=O)NCCCc2ccccc2)cccc1[N+](=O)[O-]`, the inhibition is 10% (inactive).
With `CCOC(=O)N1CCN(C(=O)c2ccc3nc4cc(Cl)ccc4c(=O)n3c2)CC1`, the inhibition was -6.67% (inactive).
In the case of `Cc1cccc(S(=O)(=O)N2CN(CC3CCCO3)c3nc4ccccc4nc32)c1` (stereo not given), the inhibition was 11.8% (inactive).
Turning to `CN(C)C(=O)CCc1ccc2c3c([nH]c2c1)[C@]1(C)[C@@H](C(=O)N2CCOCC2)C[C@H](CC(=O)NCCc2ccccn2)C(=O)N1CC3`, the inhibition is 3.64% (inactive).
With `CCNC(=S)NNC(=O)c1ccc2ncccc2c1`, the inhibition was 7.57% (inactive).
Turning to `CC(C)(C)c1csc(NC2=NS(=O)(=O)c3ccccc32)n1`, the inhibition is 36.1% (active).
Consider `O=C(CNC(=O)C(c1ccccc1)c1ccccc1)N/N=C\c1ccc2c(c1)OCO2`, for which the inhibition is 6.25% (inactive).
Consider `COc1ccc2[nH]c(C(=O)N/N=C/c3cc(OC)c(OC)c(OC)c3)cc2c1`, for which the inhibition is 63% (active).
Turning to `Cn1c(Cn2nnc3ccccc32)nnc1SCC(=O)c1ccccc1F`, the inhibition was -1.22% (inactive).
Turning to `Cc1ccc(-n2ncc3c2CC(C)(C)CC3NC(=O)Cc2c(C)noc2C)cc1` (stereo not given), the inhibition is 2.41% (inactive).
Regarding `Cc1ccc(C(=O)N/C(=C/C=C/c2ccccc2)C(=O)NCc2ccco2)cc1`, the inhibition is 48.9% (active).
In the case of `COc1ccccc1C(C)NC(=O)Cc1ccsc1` (stereo not given), the inhibition is 6.79% (inactive).
With `C=C(C)CNC(=S)/N=c1\scc(C)n1CC`, the inhibition was 13.2% (inactive).
With `CCN(C[C@H]1N[C@@](CC)(C(=O)OC)[C@H]2C(=O)N(C)C(=O)[C@@H]12)C(=O)Nc1ccc(F)cc1` the figure was 0% (inactive).
As for `COc1ccc(C2=Nn3c(nnc3-c3ccccc3OC)SC2)cc1OC1CCCC1`, the inhibition was 31.1% (active).
For `Cc1noc(NS(=O)(=O)c2ccc(N/C=C/C(=O)c3ccccc3)cc2)c1C`, the inhibition was 32.3% (active).
`Cc1ccc(CNC(=O)CCNC(=O)Cn2ccc3ccccc3c2=O)cc1`: the inhibition was 7.19% (inactive).
Take `CNC(=O)c1csc(Cc2c(Cl)sc3ccc(Cl)cc23)n1`: the inhibition is -5.66% (inactive).
For `c1ccc(-c2csc(N3CCc4ccccc4C3)n2)cc1`, the inhibition is 2.71% (inactive).
With `O=C(Cc1ccsc1)N1CCN(S(=O)(=O)c2cc(C(F)(F)F)cc(C(F)(F)F)c2)CC1`, the inhibition is 6.47% (inactive).
Turning to `O=C1CC(C(=O)O)NC(=S)N1` (stereo not given), the inhibition is -5.96% (inactive).
For the molecule `Cn1c(=O)n(C)c2cc(CNc3ccc(N4CCOCC4)c(C(=O)O)c3)ccc21`, the inhibition is 8.39% (inactive).
`Cc1noc(C)c1COc1ccc2ccc(=O)oc2c1`: the inhibition was 6.47% (inactive).
In the case of `Cc1cc(=O)oc2c3c(cc(OCC(=O)NCC(O)c4ccccc4)c12)OC(C)(C)CC3` (stereo not given), the inhibition was 15.3% (inactive).
To `COc1ccc(-c2cc(=O)oc3cc(OCC(=O)N[C@@H](Cc4c[nH]c5ccccc45)C(=O)O)ccc23)cc1` belongs 32.4% (active); to `CC(C)OCCCNC(=O)CNC(=O)c1cccs1`, 3.27% (inactive); to `COc1ccc(-c2ccc(C(=O)NCCN3CCOCC3)c3occc23)c(C)c1`, -2.68% (inactive).
In the case of `O=C(ON=C1CCN(S(=O)(=O)c2ccccc2)CC1)c1ccc(Cl)cc1`, the inhibition is 4.57% (inactive).
In the case of `COc1ccc(CC(=O)c2ccc(O)cc2O)cc1OC`, the inhibition is 26.1% (inactive).
As to `O=C(N/N=C\c1ccc(-c2ccc(Cl)c(Cl)c2)o1)C(=O)N1CCCC1`, the inhibition is 14.3% (inactive).

Values taken from PubChem BioAssay AID588335 (The Scripps Research Institute Molecular Screening Center, 2011).
